# Assay results reported in the supplement of paper PMC8975748.
# Where a name gives a salt, the structure may show the parent alone.
# Tested on: Saccharomyces cerevisiae BY4741 SeMeCo community
# Assay: z-score of subpopulation abundance vs DMSO median, subpopulation auxotrophic for LUM; higher = larger share of this subpopulation than in DMSO controls
# Details: 10 µM; 24 h; SM minimal medium; subpopulation (auxotrophy): LUM
# Protocol: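 Fluorescent four-plasmid SeMeCo (self-establishing metabolically cooperating S. cerevisiae BY4741 community; plasmids pH-mRuby2, pL-mWasabi, pU-eCFP, pM-TagRFP657) was grown 24 h in minimal SM medium with each Selleck FDA-approved drug at 10 µM in 384-well plates. Cells were fixed and imaged by high-content confocal microscopy. For each auxotrophic subpopulation (and the prototroph), a z-score gives the deviation from the DMSO vehicle-control population median.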
row,SMILES,z-score of subpopulation abundance
1,Oc1cccc2cccnc12 [8-Hydroxyquinoline],-0.89
2,CCCCCCCCCCCCCCCC[n+]1ccccc1 [Cetylpyridinium Chloride],7.62
3,O=C(O[C@H]1C[C@H]2CC[C@@H](C1)[N+]21CCCC1)C(O)(c1ccccc1)c1ccccc1 [Trospium chloride],-0.13
4,C[C@@H]1CC[C@H]2[C@@H](C)C(=O)O[C@@H]3O[C@@]4(C)CC[C@@H]1[C@]32OO4 [Artemisinin],-0.97
5,CN1C(=O)COc2c(C(=O)NC3CN4CCC3CC4)cc(Cl)cc21 (centres undefined) [Azasetron HCl],-0.38
6,CC(C)=CCOc1c2occc2cc2ccc(=O)oc12 [Imperatorin],0.74
7,CC(=O)OCC1=C(C(=O)O)N2C(=O)C(N)C2SC1 (centres undefined) [7-Aminocephalosporanic acid],-0.51
8,C=CN1CCCC1=O.II [Povidone iodine],0.83
9,CN(C)[C@@H]1C(=O)C(C(N)=O)=C(O)[C@@]2(O)C(=O)C3=C(O)c4c(O)ccc(Cl)c4[C@@](C)(O)[C@H]3C[C@@H]12 [Chlortetracycline HCl],-0.67
10,COc1ccc(C(CN(C)C)C2(O)CCCCC2)cc1 (centres undefined) [Venlafaxine HCl],1.02
11,Cn1cc(C2=C(c3cn(C4CCN(Cc5ccccn5)CC4)c4ccccc34)C(=O)NC2=O)c2ccccc21,-0.2
12,"NCC(O)c1ccc(O)cc1 (racemic) [(+,-)-Octopamine HCl]",0.58
13,CCN1CC2(OC(=O)c3ccccc3NC(C)=O)CCC(OC)C34C1C(CC23)C1(O)CC(OC)C2CC4C1(O)C2OC (centres undefined) [Lappaconitine],0.98
14,CCC1=C[C@H]2CN3CCc4c([nH]c5ccccc45)[C@](C(=O)OC)(C2)[C@H]13 [Catharanthine],-0.3
15,O=c1cccc2n1C[C@@H]1CNC[C@H]2C1 [Cytisine],-0.47
16,COC(=O)C1=CCCN(C)C1 [Arecoline HBr],0.07
17,COc1ccc(C(CN(C)C)C2(O)CCCCC2)cc1 (centres undefined) [Venlafaxine],0

row,SMILES,z-score of subpopulation abundance
1,CCCN1C[C@H](CSC)C[C@@H]2c3cccc4[nH]cc(c34)C[C@H]21 [Pergolide Mesylate],-0.65
2,Oc1cc(Cl)ccc1Oc1ccc(Cl)cc1Cl [Triclosan],0.02
3,C=CCN1C[C@H](C(=O)N(CCCN(C)C)C(=O)NCC)C[C@@H]2c3cccc4[nH]cc(c34)C[C@H]21 [Cabergoline],0.18
4,CN(C)C(=O)Oc1ccc[n+](C)c1 [Pyridostigmine Bromide],-0.35
5,C[N+](C)(C)CCCCCCCCCC[N+](C)(C)C [Decamethonium Bromide],0.08
6,COc1ccc2[nH]cc(CCN)c2c1 [5-Methoxytryptamine],0.78
7,C[N+]1(C)[C@@H]2C[C@@H](OC(=O)[C@H](CO)c3ccccc3)C[C@H]1[C@@H]1O[C@@H]12 [Methscopolamine],0.43
8,CC[N+](C)(CC)CCOC(=O)C(O)(c1ccccc1)c1ccccc1 [Methylbenactyzine Bromide],-1.06
9,NCCc1c[nH]c2ccc(O)cc12 [Serotonin HCl],-0.88
10,C=CC[C@]1(O)CC[C@H]2[C@@H]3CCC4=CC(=O)CCC4=C3C=C[C@@]21C [Altrenogest],-0.14
11,C=C[C@H]1CN2CC[C@H]1C[C@H]2[C@H](O)c1ccnc2ccccc12 [Cinchonidine],0.19
12,NC(=O)CN1CCCC1=O [Piracetam],2.09
13,C[N+]12CCC(CC1)C(OC(=O)C(O)(c1ccccc1)c1ccccc1)C2 (centres undefined) [Clidinium Bromide],-0.9
14,CN[C@@H]1[C@@H](O)[C@@H](O[C@@H]2[C@@H](O)[C@H](O[C@H]3O[C@H]([C@@H](C)O)[C@@H](O)[C@H](O)[C@H]3N)[C@@H](N)C[C@H]2N)OC[C@]1(C)O [Geneticin (G418 Sulfate)],-0.36
15,C#C[C@]1(O)C=C[C@H]2[C@@H]3CCC4=CC(=O)CC[C@@H]4[C@H]3CC[C@@]21CC [Gestodene],0.24
16,CN(C)[C@@H]1C(=O)C(C(N)=O)=C(O)[C@@]2(O)C(=O)C3=C(O)c4c(O)cccc4[C@@](C)(O)[C@H]3C[C@@H]12 [Tetracycline HCl],-0.52
17,CN1[C@@H]2CC[C@H]1C[C@@H](OC(=O)C(CO)c1ccccc1)C2 (some centres undefined) [Atropine sulfate monohydrate],0.28
